From PubChem BioAssay (Tox21)
“And” between values parts separate entries of the source, which are not always exact repeats. Equal values may be shown once. Results filed as inconclusive are left out. A call without a number means that no potency is given here. The source made the active and inactive calls. Calls come from the whole dose curve; as a rule, active = well fitted cell-killing curve with a large enough effect in the repeat runs; inconclusive = weak or mixed curves; inactive = flat fitted curve, though single readings scatter.

Experiment: qHTS assay to identify small molecule antagonists of the estrogen related receptor (ERR) signaling pathway from Tox21 library - cell viability counter screen (AID 1224834); note: nearly all actives have a fitted effect of over 30% in size
Conditions: ERR reporter cells viability, CellTiter-Fluor, 17.5 h; series mostly up to 92.4 µM
Description: National Center for Advancing Translational Sciences [NCATS]
NIH Chemical Genomics Center [NCGC]
U.S. Environmental Protection Agency [EPA]
National Institutes of Environmental Health Sciences [NIEHS]
National Toxicology Program [NTP]
U.S. Food and Drug Administration [FDA]
Estrogen related receptors (ERRs), the first orphan nuclear receptors discovered, play an important role in the control of cellular energy metabolism. ERRs are required for high-energy production in response to the environmental challenges. ERR-alpha was also identified as an adverse marker for breast cancer progression; ERR-alpha-positive tumors have a poor prognosis. To screen and to identify environmental compounds that perturb the ERR signaling pathways could provide valuable information for potential therapeutic or preventive measures in the treatment of metabolic disease. To differentiate true ERR antagonists or agonist from cytotoxic substances, the assay is multiplexed with cell viability assay.
Tox21 Assay Protocol Summary:
The ERR cells were dispensed at 2,000 cells/5 ul/well in 1536-well white plates using a Multidrop dispenser. After the assay plates were incubated at a 37 C/5% CO2 incubator for 6 hours, 23 nL of compounds dissolved in DMSO, positive and negative controls or DMSO only was transferred to the assay plate by a pin tool. The plates were incubated at 37 C for 17.5 hours. 1 ul/well of CellTiter-Fluor reagent was added into the assay plates using a Flying Reagent Dispenser. After 30-minute incubation at 37 C/5% CO2, the fluorescence intensity in the plates was measured using a ViewLux plate reader.
Potency is the fitted concentration of half-maximal effect.

Compound | Potency
Cc1ccc2ncccc2c1 | inactive
Cc1ccc(C(C)C)c(O)c1 | inactive
c1ccc(Oc2ccccc2)cc1 | inactive
CC(=O)c1ccc(O)cc1 | inactive
N#Cc1ccccc1 | inactive
OCc1cccc(Oc2ccccc2)c1 | inactive
CCOC(=O)n1ccn(C)c1=S | inactive
C[C@]12CC[C@@H]3c4ccc(O)cc4CC[C@H]3[C@@H]1C[C@@H](O)[C@@H]2O | inactive
CC(C)c1cccc(C(C)C)c1 | inactive
COc1ccc(N)c(C)c1 | inactive
C=Cc1ccc(C)cc1 | inactive
CC(C)(C)c1cc(Cc2cc(C(C)(C)C)c(O)c(C(C)(C)C)c2)cc(C(C)(C)C)c1O | inactive
O=S(=O)(O)c1ccc(N=Nc2c(O)ccc3cc(S(=O)(=O)O)ccc23)cc1 | 30.8 µM (active) and 54.5 µM (active)
C=C(C)CNCC | inactive
CC(=O)OCCOC(C)=O | inactive
CSc1ccc(Cl)cc1 | inactive
CCNc1ccccc1 | inactive
CC(O)CC(C)(C)O (stereo not given) | inactive
CC(C)OP(=O)(CP(=O)(OC(C)C)OC(C)C)OC(C)C | inactive
CCCCCCCO | inactive

Compound | Potency
CCCCCCCCCCCCCCCC(=O)OC(C)C | inactive
CC(C)(C#N)c1cc(Cn2cncn2)cc(C(C)(C)C#N)c1 | inactive
CC(=O)CC(C)(C)O | inactive
CC(C)CCCCCCCOC(=O)CCCCC(=O)OCCCCCCCC(C)C | inactive
CC(CCO)CC(C)(C)C (stereo not given) | inactive
O=C(O)c1ccc(C(=O)O)c(C(=O)O)c1 | inactive
Clc1ccccn1 | inactive
O=C(O)CCCCCCCCC(=O)O | inactive
c1ccc2c(c1)Cc1ccccc1-2 | inactive
CN1C(=O)CC[C@H]1c1cccnc1 | inactive
Cc1ccc(S(=O)(=O)N=C=O)cc1 | inactive
CCCCCCO | inactive
C[C@]12CCC(=O)C=C1CC[C@@H]1[C@@H]2[C@@H](O)C[C@@]2(C)[C@H]1CC[C@]2(O)C(=O)CO | inactive
CC(=O)Oc1ccc(C)cc1 | inactive
O=C(O)c1ccc(S(=O)(=O)N(Cl)Cl)cc1 | inactive
CC1(C)OC[C@@H]2O[C@@]3(C(=O)O)OC(C)(C)O[C@H]3[C@@H]2O1 | inactive
CC(=O)OC1CC(C)OC(C)O1 (stereo not given) | inactive
C=CCCCCCCCCC(=O)O | inactive
Cc1ccc([N+](=O)[O-])cc1S(=O)(=O)O | inactive
O=S(=O)(O)c1ccccc1 | inactive
